# Vc quorum ag: inducers of Vibrio cholerae quorum light production without autoinducers, primary screen, BH1578 luxS cqsA deficient, single point. 350,000 tested, 0.16% active. V. cholerae BH1578 lux reporter, luminescence, 6 h. AID 588436, 2011. activation, % at 18.7 µM; in the data active means activation mostly above about 9.7%, no sharp cut-off
# GDH-TPI inh: GDH-TPI coupling enzyme inhibitors, primary screen, artefact control for M. tuberculosis FBA inhibitor project, biochemical, absorbance, full deck; inhibition, % at 4.8 µM; 360,000 tested, 1.2% active; AID 588335, 2011; GDH-TPI coupled enzyme counterscreen, NADH absorbance; in the data active means inhibition above about 30%;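 further: 0% = DMSO wells and 100% = wells lacking the enzyme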
# Mtb BioA inh: M. tuberculosis BioA enzyme inhibitors, primary screen, biochemical, plate reader, single point, HTS; purified M. tuberculosis BioA enzyme; inhibition, % at 9.99 µM; 360,000 tested, 0.096% active; AID 602481, 2012; in the data active means inhibition above about 40%
# FBA Mtb inh: Mtb FBA enzyme inhibitors, primary screen, biochemical, fluorescence, strain H37Rv; purified M. tuberculosis FBA, fluorescence read-out; inhibition, % at 1 µM; 360,000 tested, 2.3% active; AID 588726, 2011; in the data active means inhibition above about 27%;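 further: 0% = vehicle and 100% = reference inhibitor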
# Target sequence (P9WQA3 whole entry, looked up): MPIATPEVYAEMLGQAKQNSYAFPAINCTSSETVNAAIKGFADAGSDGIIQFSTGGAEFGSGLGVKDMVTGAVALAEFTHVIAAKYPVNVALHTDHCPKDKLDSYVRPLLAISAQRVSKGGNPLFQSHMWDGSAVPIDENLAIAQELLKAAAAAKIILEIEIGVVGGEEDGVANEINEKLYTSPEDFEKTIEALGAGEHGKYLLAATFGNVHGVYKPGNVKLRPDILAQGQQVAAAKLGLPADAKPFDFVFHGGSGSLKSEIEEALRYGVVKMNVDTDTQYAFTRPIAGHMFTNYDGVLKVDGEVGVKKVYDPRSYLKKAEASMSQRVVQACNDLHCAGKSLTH
# * = called active by the depositor; i = inactive; x = no result given; + = active, no number. In the library only some 3% were active in any assay of this set; here they are far more common.
SMILES,Vc quorum ag,GDH-TPI inh,Mtb BioA inh,FBA Mtb inh
Cc1ccc2[nH]c(=O)c(CN(CCc3ccccc3)Cc3nnnn3CC3CCCO3)cc2c1 (configuration not stated),i,6,1,7
C[C@@H]1CN([C@@H](C)CO)C(=O)Cc2cc(NC(=O)NC3CCCCC3)ccc2O[C@H]1CN(C)Cc1ccc(C(F)(F)F)cc1,x,x,-2,x
COc1ccccc1NC(=O)N1CC[C@@H]2[C@H]1c1cc(-c3ccc(F)cc3)ccc1N(C)[C@@H]2CO,x,x,0,x
C[C@@H]1CN([C@@H](C)CO)C(=O)Cc2cc(NC(=O)Nc3ccc(F)cc3)ccc2O[C@H]1CN(C)Cc1ccccc1,x,x,1,x
Cc1noc(C)c1S(=O)(=O)Nc1cccc2c1O[C@H](CN(C)C(=O)Nc1ccc3c(c1)OCO3)[C@H](C)CN([C@H](C)CO)C2=O,x,x,1,x
CCC(=O)N1C[C@@H](C)[C@H](OC)CN(C)C(=O)c2ccc(NC(=O)Nc3ccccc3)cc2OC[C@H]1C,x,x,2,x
COc1ccc(N2C(N)=NC(N)=NC2(C)C)cc1,-2,4,-1,0
COc1cc(/C=N/N=C(/N)c2nonc2N)cc(Br)c1OCc1ccccc1C,i,34*,x,1
C=CCn1c(SCC(=O)N(CC)C2CCS(=O)(=O)C2)nc2ccccc2c1=O (configuration not stated),-3,4,x,-5
CC(/C=N/NC(=O)c1nnn(-c2nonc2N)c1CN1CCCCC1)=C\c1ccccc1,i,34*,0,-2
COCc1nnc(NC(=O)CCSc2ccccc2)s1,3,-8,x,3
CCOCCCn1c(=NC(=O)c2ccco2)c(C(=O)OCC)cc2c(=O)n3cccc(C)c3nc21,i,17,x,+
Cc1c(O)ccc2c(=O)c(Oc3ccccc3)coc12,i,-2,x,1
COc1ccc(N=c2oc3cc(O)ccc3cc2C(=O)NCC2CCCO2)cc1 (configuration not stated),i,22,0,190*
N#CC1=C(N)n2c(s/c(=C\c3ccco3)c2=O)=C(C#N)C1c1ccco1 (configuration not stated),0,33*,x,-1
O=C(CC1S/C(=N/N=C/C=C/c2ccccc2)NC1=O)Nc1ccc(C(=O)O)cc1 (configuration not stated),-1,57*,x,3
C=CCOc1ccc(C2C3=C(CCCC3=O)N(CC(=O)O)C3=C2C(=O)CCC3)cc1OCC,i,4,-1,2
Cc1cc(=O)[nH]c(N/N=C/c2ccc(N(C)C)cc2)n1,0,35*,x,14
C[C@H](CO)N1C[C@H](C)[C@H](CN(C)C(=O)Nc2cccc3ccccc23)OCCCC[C@H](C)Oc2ccc(NS(=O)(=O)c3ccc(Cl)cc3)cc2C1=O,x,x,-2,x
CCC(NC(=O)OC(C)(C)C)C(=O)Oc1ccc2c3c(c(=O)oc2c1)CCC3 (configuration not stated),i,6,0,x
CCOC(=O)c1sc(=NC(=O)c2ccco2)n(C)c1C,0,38*,x,1
COc1cc2ccc(=O)oc2c(O[C@@H]2O[C@H](CO)[C@@H](O)[C@H](O)[C@H]2O)c1O,-1,1,-1,185*
Cc1nn(-c2ccccc2)c2sc(-c3n[nH]c(=S)o3)cc12,0,42*,2,+
CCCNC(=O)C[C@@H]1CC[C@H]2[C@@H](COC[C@H](O)CN2C(=O)Nc2c(C)noc2C)O1,x,x,-2,x
Cc1ccc2[nH]c3ccccc3c(=O)c2c1,i,-1,-1,136*
SMILES,Vc quorum ag,GDH-TPI inh,Mtb BioA inh,FBA Mtb inh
COC(=O)c1sc(NC(=O)c2ccco2)nc1C,x,41*,0,-1
CN(C)C(=O)c1cccc(-c2cnc3cccnn23)c1,-1,11,1,132*
O=c1c2ccccc2nc2n1CCCCN2,x,3,-1,68*
COc1cccc(S(=O)(=O)N[C@@H]2C=C[C@@H](CC(=O)NC3CCC3)O[C@H]2CO)c1,x,x,2,x
COc1cc(NC(=S)NC(=O)C(C)C)ccc1NC(=O)c1cc2ccccc2o1,0,14,-1,4
CCOC(=O)c1nc2nc(-c3cccs3)cc(C(F)(F)F)n2n1,-2,18,-3,114*
CO[C@H](CN(C)Cc1nccs1)[C@@H](C)CN([C@@H](C)CO)S(=O)(=O)c1ccc(C)cc1,x,x,1,x
Cc1nn(-c2ccccc2)c2sc(C(=O)OCc3nnc(-c4ccccc4)o3)cc12,22*,-8,0,5
CNC[C@H]1Oc2ccc(NC(=O)NC3CCCCC3)cc2C(=O)N([C@H](C)CO)C[C@H]1C,x,x,-1,x
C[C@@H]1CN([C@H](C)CO)C(=O)c2cccc(NC(=O)C3CCOCC3)c2O[C@@H]1CN(C)CC1CCCCC1,x,x,0,x
O=c1c2ccccc2nc(/C=C/c2ccccc2)n1-c1ccc(O)cc1,-8,19,2,6
O=C(CN1CCN(Cc2ccccc2Cl)CC1)N/N=C/C=C/c1ccco1,i,61*,1,-2
O=C(C[C@@H]1CC[C@@H](NC(=O)NC2CCCCC2)[C@@H](CO)O1)NCc1ccc(Cl)cc1,x,x,-2,x
O=C(O)c1cc(-c2cccc(Cl)c2)nc2nc(N3CCCCC3)sc12,0,18,x,+
C[C@@H]1CCCCO[C@@H](CN(C)C(=O)Nc2ccc(F)cc2)[C@H](C)CN([C@H](C)CO)C(=O)c2cc(NC(=O)CCC(F)(F)F)ccc2O1,x,x,0,x
COc1cccc(/C=N/NC(=O)CSc2cccc3cccnc23)c1,2,2,2,25
O=C(O)c1sc2cc(C(F)(F)F)cnc2c1-c1ccccn1,0,12,x,146*
CC=Cc1ccc2n(c1=O)C[C@H]1[C@H](CO)[C@@H](C(=O)OC)N(CCc3ccccc3)[C@@H]21 (mixture of isomers),x,x,3,x
Cc1cccc(Nc2nc(N)nc(N)c2N=O)c1,i,31*,0,-1
CCN(CC)S(=O)(=O)c1ccc(NC(=S)Nc2ccccc2)cc1,i,16,x,2
O=C(Nc1cccc(F)c1)/C(=C\c1ccco1)NC(=O)c1ccco1,0,39*,1,0
COc1ccc2nc(-c3ccc(Cl)cc3)cc(C(=O)O)c2c1,0,13,1,+
COc1cccc(/C=C2\Oc3cc(OCC(=O)N4CCCCC4)ccc3C2=O)c1OC,i,39*,-1,-1
Cn1c2nc(=O)n(-c3ccccc3)c(=O)c-2nc2c1CCCC2,-3,19,x,184*
O=C(COc1ccc2c3c(c(=O)oc2c1)CCC3)NCc1cccnc1,0,16,5,26
SMILES,Vc quorum ag,GDH-TPI inh,Mtb BioA inh,FBA Mtb inh
CO[C@H]1CN(C)C(=O)c2ccc(NC(C)=O)cc2OC[C@H](C)N(C(=O)CN2CCOCC2)C[C@@H]1C,x,x,-1,x
COCCNc1cc(C)nc2c3c(C)cc(C)nc3nn12,i,4,0,+
CC(C)n1c(O)c(N=NC(=O)CNC(=O)CCc2ccccc2)c2ccccc21,0,31*,x,-2
O=[N+]([O-])c1ccc2c(c1)nc1n2CCN(C2CCCCC2)C1,0,-2,x,-3
COc1ccc(/C=N/N(C)c2cc(=O)n(C)c(=O)[nH]2)cc1OC,i,46*,x,-2
CC1CN(C(=O)/C=C/c2ccc3c(c2)OCO3)CC(C)O1 (configuration not stated),0,35*,-1,9
Cc1cc(C)c2nc(-c3ccccn3)cc(C(=O)Nc3ccc(S(=O)(=O)Nc4cc(C)on4)cc3)c2c1,i,19,6,5

# Source: PubChem
